Compound activity deposited in PubChem BioAssay by National Center for Advancing Translational Sciences (NCATS).
HT1080 IDH1KD tx: toxicity to HT-1080 IDH1 knockdown cells (counter line); Potency, µM (doses to about 46.1 µM), for the others: at the top dose activity, negative = toxicity, hits mostly cytotoxic; HT-1080 IDH1 knockdown viability, ATP luminescence, 48 h; actives 2% (n = 360,000);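 further: potency means the concentration at half of the fitted maximal effect; 0% = DMSO wells and -100% = cell-free medium wells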
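% activity derives from luminescence (CellTiter-Glo), normalised to DMSO and no-cell wells. HT-1080-IDH1KD cells, 750/well, had 48 h compound exposure at 37 °C.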
HT1080-NT tox: kills 2HG-producing HT-1080-NT fibrosarcoma cells. HT-1080-NT fibrosarcoma viability, CellTiter-Glo ATP luminescence, 48 h. AID 686970. Potency, µM (doses to about 46.1 µM), for inactives: at the top dose activity, negative = less viability, hits mostly cytotoxic. actives 1.6% (n = 360,000);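 further: NT is the 2HG producing partner of a matched IDH1 knockdown line; potency means the concentration at half of the fitted maximal effect; 0% = DMSO-treated cells and -100% = media-only wells without cells; nearly all actives have a fitted effect of over 55% in size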
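Toxicity toward the 2HG-producing NT line was scored as %Activity, normalised to DMSO and no-cell wells, from CellTiter-Glo luminescence after 48 hours' treatment.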
IL1B secr inh: inflammasome signaling inhibition, IL-1 beta readout. THP-1 LPS/ATP IL-1B secretion, AlphaLISA, 16 h; stronger effect = lower value. activity change, % at 57.5 µM. actives 4.7% (n = 360,000); in the data active means activity change below about -50%; inconclusive means mostly about -30% to -49%
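THP-1 cells pretreated 1 hr with compounds (up to 57.5 uM final), then stimulated with LPS (250 ng/mL final) plus ATP (1.25 mM final); secreted IL-1B measured by AlphaLISA after 16 hr, decreased signal indicating inhibition.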
DT40 TDP1 no CPT: qHTS for Inhibitors of human tyrosyl-DNA phosphodiesterase 1 (TDP1): qHTS in cells in absence of CPT. DT40 Tdp1-/- hTDP1 cells, no CPT, ATP luminescence, 48 h. Potency, µM (titrated, usually from 46.2 µM), inactives show at the top dose activity change, negative = growth inhibition, hits mostly inhibitors. actives 15% (n = 420,000). AID 686978, 2013; further: potency means the concentration at half of the fitted maximal effect; nearly all actives have a fitted effect of over 55% in size
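Growth of hTDP1-complemented DT40 Tdp1-knockout cells is measured by ATP luminescence after at least 48 hr compound exposure at 37 °C, with DMSO substituting for the 20 nM CPT used in the parallel screen.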
TDP1 cell CPT: DT40-hTDP1 cell growth loss with CPT; chicken DT40 Tdp1-/-;hTDP1 cells + 20 nM CPT, ATP luminescence, 48 h; Potency, µM (top dose mostly 46.2 µM), without a hit: top-dose activity change, negative = growth inhibition, actives largely listed as inhibitors; actives 12% (n = 420,000); further: potency means the concentration at half of the fitted maximal effect; nearly all actives have a fitted effect of over 55% in size
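Cell growth measured by CellTiter-Glo luminescence after a minimum 48 h, 37 C compound exposure with 20 nM CPT in Tdp1-knockout DT40 cells stably expressing hTDP1, seeded 400/well; qHTS titration format.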
Starred values were filed as active, the others as inactive; ? = inconclusive; / = no result given; [ ] = dose if it differs, or a comment. The list is not random: actives were taken first. Their share in the collection is about 19%. Unless noted, the call rests on the fitted dose curve; in most records, active means well fitted curve in the direction sought with a large enough effect; inconclusive means small, poorly fitted or top-dose-only effect, or another doubt; inactive means no such curve, though single readings can be large; an effect the other way counts as inactive or inconclusive. Unless noted, on the % scale 0 is the no-effect control and ±100 the full control effect.

SMILES | HT1080 IDH1KD tx | HT1080-NT tox | IL1B secr inh | DT40 TDP1 no CPT | TDP1 cell CPT
O=C(Nc1ccc(Br)cc1)c1ccc(F)c(S(=O)(=O)NCc2cccs2)c1 | ? | ? | -55.0* | 20.6µM* | 14.6µM*
Cc1cccc(Sc2c(C=O)c3ccccc3n2C)c1 | ? | ? | -14.3 | -13.1% | 6.5%
CCC(C(=O)Nc1ccc(C(=O)OC)cc1)n1c(=O)c(-c2ccccc2NC(C)=O)nc2ccccc21 (configuration not stated) | / | / | / | 3.26µM* | 14.6µM*
Cn1c(=O)n(C)c2cc(/C=N/NC(=S)NCc3ccccc3)ccc21 | -28.9% | -20.1% | -17.3 | 25.9µM* | ?
CO/N=C\CC(=O)Nc1ccc(F)cc1 | 1.5% | 8.3% | 42.2 | -6.5% | -1.0%
CC[C@]12c3[nH]c4cc(-c5ccco5)ccc4c3CCN1C(=O)[C@@H](CC(=O)NCc1cccc(C(F)(F)F)c1)C[C@@H]2C(=O)N1CCN(C(=O)c2ccco2)CC1 | -20.7% | -11.1% | -51.4* | 8.2µM* | 8.2µM*
COc1ccc(NC(=O)c2ccco2)cc1NC(=O)c1cccc(C)c1OC | / | / | / | 11.6µM* | 20.6µM*
c1ccc(OCCCN2CCCC2)cc1 | 10.1% | 7.6% | 9.8 | -2.2% | -3.5%
CCN1CCN(c2ccc(S(=O)(=O)N3CCCCC3)cc2NC(=O)c2cc3ccccc3o2)CC1 | 2.9% | 2.6% | -7.5 | 16.4µM* | ?
CCOC(=O)c1cc(-c2ccc(OC)cc2)n(CCC(=O)Nc2nc3ccc(OCC)cc3s2)c1C | / | / | / | 9.2µM* | 16.4µM*
CCCCOC(=O)c1ccc(N=Nc2c(C)c(C#N)c(O)[nH]c2=O)cc1 | -4.4% | -5.9% | 47.4 | 23.1µM* | ?
Cc1ccc(C)c(NC(=O)c2cnn(-c3ccccc3)c2C)c1 | -3.7% | -4.8% | -57.9* | ? | ?
COc1ccc(S(=O)(=O)NNc2nc(C)cc(C)n2)cc1Br | 4.2% | 9.1% | 40.9 | -1.2% | 2.5%
O=C1/C(=C/c2cccc([N+](=O)[O-])c2)CSc2ccc(Cl)cc21 | 13.0% | 20.1% | -1.0 | -18.6% | 2.1%
O=C(Nc1cccc(Cl)c1)c1ccc(F)c(S(=O)(=O)NCc2ccc3c(c2)OCO3)c1 | -23.9% | -23.4% | -13.6 | 25.9µM* | -21.9%
COc1ccc(/C=C2\N=C(C)N(c3ccc4ccccc4c3)C2=O)cc1OC | -6.2% | -9.0% | 6.4 | 5.8µM* | ?
COC(=O)Cc1c[nH]c2cccc(OCC(O)CN(Cc3ccccc3)C(C)C)c12 (configuration not stated) | -21.2% | -8.5% | -18.1 | ? | ?
CCc1nn(CC(=O)NCCCN2CCc3ccccc3C2)c(=O)c2cc3sccc3n12 | -19.5% | -4.6% | -28.2 | ? | 23.1µM*
COc1ccc(Cc2nnc(SCC(=O)N3CCN(c4ccccc4)CC3)o2)cc1 | 10.9% | 3.5% | 0.0 | 23.1µM* | 23.1µM*
Cc1ccc(NC(=O)c2ccc3nc[nH]c3c2)c(O)c1 | -17.3% | -7.5% | 24.7 | -9.3% | 1.0%
O=C(Nc1ccc([N+](=O)[O-])cc1Cl)c1cccc([N+](=O)[O-])c1 | 8.4% | 15.4% | -25.5 | -29.5% | -17.3%
Cc1ccc(S(=O)(=O)N2CCN(C(=O)Cn3c(=O)cnc4ccccc43)CC2)cc1 | 10.6% | -0.6% | -9.6 | -17.1% | ?
Fc1ccc2c(c1)C(c1ccc(N3CCOCC3)cc1)=NNC(c1cccs1)=N2 | -28.9% | -20.9% | -50.8* | 23.1µM* | ?
Cc1ccc2oc3c(c(=O)c2c1)C(c1ccccc1F)N(CCCN1CCOCC1)C3=O (configuration not stated) | / | / | / | 18.4µM* | ?
O=C1C2C3C=CC(C3)C2C(=O)N1/N=C/c1ccc(-c2ccccc2[N+](=O)[O-])o1 (configuration not stated) | -8.5% | -11.1% | 0.6 | -27.6% | ?
SMILES | HT1080 IDH1KD tx | HT1080-NT tox | IL1B secr inh | DT40 TDP1 no CPT | TDP1 cell CPT
CN1CCN(C(CNC(=O)c2c(F)cccc2F)c2ccc3c(c2)OCO3)CC1 (configuration not stated) | / | / | / | -9.9% | 4.5%
COc1cc(C)ccc1OC(C)C(=O)Nc1ccc(N2CCCCC2)cc1 (configuration not stated) | 12.0% | 4.2% | -15.7 | 13µM* | ?
COc1ccc(C)cc1NC(=O)C1CCN(C(=O)c2ccc(C(C)(C)C)cc2)CC1 | -14.8% | -18.9% | -16.5 | 18.4µM* | ?
COc1ccccc1-c1sc2cc3c(cc2c1-c1ccc2c(c1)OCO2)OCO3 | -1.2% | -1.3% | 3.7 | ? | ?
COc1cc(OC)c(OC)cc1CNC(=O)CCN1C(=O)c2cccc([N+](=O)[O-])c2C1=O | 2.9% | 0.6% | 11.0 | -5.1% | 1.9%
COCCOC(=O)N1CCCCC1c1cc(C(=O)Nc2cccc3c2CCCC3)no1 (configuration not stated) | 9.0% | ? | 40.0 | 4.61µM* | 3.66µM*
[O-][n+]1c2ccccc2[n+]([O-])c2cc(O)ccc21 | -20.0% | -17.9% | -0.4 | 13µM* | 9.2µM*
Cc1ccc(S(=O)(=O)N(C)C)cc1-n1c(SCC(=O)Nc2ccc(F)cc2)nc2ccccc2c1=O | -17.2% | -1.7% | 0.0 | ? | ?
CCC(C)(C)NC(=O)C(c1ccc(F)cc1)N(Cc1ccco1)C(=O)c1cnccn1 (configuration not stated) | 1.7% | -9.4% | -83.2* | -1.2% | -7.2%
CC(=O)OC[C@@H]1CN(Cc2ccccc2)C[C@H](n2cnc3c(NCC(C)C)ncnc32)O1 | 0.0% | 26.4% | 1.0 | ? | ?
CCOC(=O)c1cc(-c2ccccc2)n(CC(=O)NC(C)(C)C)c1C | 3.2% | -1.1% | 3.4 | ? | ?
CN1CCc2c(sc(NC(=O)c3cc(Cl)sc3Cl)c2C(N)=O)C1 | ? | ? | -90.7* | 20.6µM* | ?
O=C(CCN1C(=O)S/C(=C\c2ccccc2)C1=O)NC1CCS(=O)(=O)C1 (configuration not stated) | 13.8% | -2.1% | -21.4 | -15.8% | ?
CCCNC(=O)c1ccc(N2CCC3(CC2)CC(c2cccc(Br)c2)=NO3)c(NC(=O)c2cccc(OC)c2)c1 | -3.9% | -5.2% | 7.2 | ? | ?
O=C(CCS(=O)(=O)c1ccc(F)cc1)N1CCN(c2ccccc2)CC1 | -0.1% | 8.9% | 2.2 | -11.6% | ?
